Test results reported in PubChem BioAssay AID1159580 (chemical genetic matrix, 2015).
In all, about 5,500 compounds went through this assay and about 2,000 (36%) were called active. Another 18% or so got no clear call; they are omitted. Rule as the data show it: active = normalized growth mostly below about 0.91 (no sharp cut-off); inconclusive = no clear call, values can overlap the other calls; inactive = mostly above about 0.92. Some of the results follow.

Assay: chemical genetic growth profiling, strain panel (AID 1159580);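 also: tested at 20 µM; growth read once vehicle control cultures reached saturation at 30 °C; 1 = growth at the plate median or of vehicle wells; lower values mean less growth of the strain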
Details: growth OD
[1] = S. cerevisiae deletion strains, locus YAL040C, strain CLN3, hits give low values
[2] = S. cerevisiae deletion strains, locus YER002W, strain NOP16, hits give low values
[3] = S. cerevisiae deletion strains, locus YMR307W, strain GAS1, hits give low values
[4] = S. cerevisiae deletion strains, locus YNL128W, strain TEP1, hits give low values
[5] = S. cerevisiae deletion strains, locus YNL175C, strain NOP13, hits give low values
[6] = S. cerevisiae deletion strains, locus YNL197C, strain WHI3, hits give low values
[7] = S. cerevisiae deletion strains, locus YNL224C, strain SQS1, hits give low values
[8] = S. cerevisiae deletion strains, locus YOR083W, strain WHI5 (second series), hits give low values
[9] = S. cerevisiae deletion strains, locus YPL055C, strain LGE1, hits give low values
[10] = S. cerevisiae deletion strains, locus YDR150W, strain NUM1, hits give low values
[11] = S. cerevisiae deletion strains, locus YJR075W, strain HOC1, hits give low values
[12] = S. cerevisiae deletion strains, locus YNL153C, strain GIM3, hits give low values
[13] = S. cerevisiae deletion strains, locus YPL241C, strain CIN2, hits give low values

Measured: normalized growth

NC[C@@H]1O[C@H](C23CC4CC(CC(C4)C2)C3)Cc2c1ccc(O)c2O
active: [3] 0.414 | [9] 0.599
inactive: [1] 0.954 | [2] 0.998 | S. cerevisiae deletion strains, locus YMR263W, strain SAP30, hits give low values 1 | [4] 0.995 | [5] 1.03 | [6] 1.03 | [7] 1.09 | [8] 1.01

COc1cc2c(cc1O)CC[C@@H]1[C@@H]2CC[C@]2(C)[C@@H](O)CC[C@@H]12
inactive: [1] 1.02 | S. cerevisiae deletion strains, locus YCL061C, strain MRC1 (second series), hits give low values 1 | [10] 0.964 | S. cerevisiae deletion strains, locus YDR363W, strain ESC2, hits give low values 1.02 | [2] 0.994 | S. cerevisiae deletion strains, locus YGR078C, strain PAC10, hits give low values 1 | [11] 1.03 | [12] 0.936 | [5] 1.01 | [6] 1.03 | [7] 1.03 | [8] 0.982 | [13] 0.996

CC12CCC3c4ccc(OCc5ccccc5)cc4CCC3C1C[C@@H](O)[C@@H]2O (some centres undefined)
inactive: S. cerevisiae deletion strains, locus YBR021W, strain FUR4, hits give low values 0.995
active: S. cerevisiae deletion strains, locus YBR229C, strain ROT2, hits give low values 0.0599 | S. cerevisiae deletion strains, locus YCL029C, strain bik1, hits give low values 0.0651 | S. cerevisiae deletion strains, locus YDL035C, strain GPR1, hits give low values 0.1 | S. cerevisiae deletion strains, locus YDL074C, strain BRE1, hits give low values 0.0834 | S. cerevisiae deletion strains, locus YDL101C, strain DUN1, hits give low values 0.0689 | S. cerevisiae deletion strains, locus YDL134C, strain PPH21, hits give low values 0.055 | S. cerevisiae deletion strains, locus YDL185W, strain tfp1, hits give low values 0.058 | S. cerevisiae deletion strains, locus YDL192W, strain arf1, hits give low values 0.0627 | S. cerevisiae deletion strains, locus YDR101C, strain arx1, hits give low values 0.127 | [10] 0.355 | S. cerevisiae deletion strains, locus YDR162C, strain NBP2, hits give low values 0.0538 | S. cerevisiae deletion strains, locus YDR318W, strain mcm21, hits give low values 0.076 | S. cerevisiae deletion strains, locus YDR388W, hits give low values 0.066 | S. cerevisiae deletion strains, locus YDR502C, strain sam2, hits give low values 0.0938 | S. cerevisiae deletion strains, locus YEL061C, strain CIN8, hits give low values 0.0518 | S. cerevisiae deletion strains, locus YER110C, hits give low values 0.0937 | S. cerevisiae deletion strains, locus YER155C, strain BEM2, hits give low values 0.0637 | S. cerevisiae deletion strains, locus YER167W, strain BCK2, hits give low values 0.0557 | S. cerevisiae deletion strains, locus YGL078C, strain dbp3, hits give low values 0.106 | S. cerevisiae deletion strains, locus YGL086W, strain mad1, hits give low values 0.0655 | S. cerevisiae deletion strains, locus YGL248W, strain PDE1, hits give low values 0.0599 | S. cerevisiae deletion strains, locus YGR135W, strain pre9, hits give low values 0.265 | S. cerevisiae deletion strains, locus YGR252W, strain gcn5, hits give low values 0.133 | S. cerevisiae deletion strains, locus YHR030C, strain SLT2, hits give low values 0.0559 | S. cerevisiae deletion strains, locus YHR079C, strain IRE1 (second series), hits give low values 0.0829 | S. cerevisiae deletion strains, locus YHR094C, strain hxt1, hits give low values 0.0776 | S. cerevisiae deletion strains, locus YHR129C, strain ARP1, hits give low values 0.0606 | S. cerevisiae deletion strains, locus YHR200W, strain rpn10, hits give low values 0.0742 | S. cerevisiae deletion strains, locus YIL066C, strain RNR3, hits give low values 0.0563 | S. cerevisiae deletion strains, locus YIL073C, strain SPO22, hits give low values 0.112 | S. cerevisiae deletion strains, locus YIL125W, strain kgd1, hits give low values 0.0668 | S. cerevisiae deletion strains, locus YIR030C, strain dcg1, hits give low values 0.104 | S. cerevisiae deletion strains, locus YJL095W, strain BCK1, hits give low values 0.062 | S. cerevisiae deletion strains, locus YJL134W, strain LCB3, hits give low values 0.0681 | S. cerevisiae deletion strains, locus YJL168C, strain set2, hits give low values 0.0842 | S. cerevisiae deletion strains, locus YJL187C, strain SWE1 (second series), hits give low values 0.0613 | S. cerevisiae deletion strains, locus YJR043C, strain POL32, hits give low values 0.0826 | [11] 0.0841 | S. cerevisiae deletion strains, locus YKL009W, strain mrt4, hits give low values 0.0811 | S. cerevisiae deletion strains, locus YKL068W, hits give low values 0.187 | S. cerevisiae deletion strains, locus YKL085W, strain MDH1 (second series), hits give low values 0.068 | S. cerevisiae deletion strains, locus YKL085W, strain MDH1, hits give low values 0.068 | S. cerevisiae deletion strains, locus YKL190W, strain CNB1, hits give low values 0.0552 | S. cerevisiae deletion strains, locus YKR001C, strain vps1, hits give low values 0.062 | S. cerevisiae deletion strains, locus YLR039C, strain RIC1, hits give low values 0.0869 | S. cerevisiae deletion strains, locus YLR058C, strain SHM2, hits give low values 0.0598 | S. cerevisiae deletion strains, locus YLR102C, strain apc9, hits give low values 0.0693 | S. cerevisiae deletion strains, locus YLR262C, strain YPT6, hits give low values 0.103 | S. cerevisiae deletion strains, locus YLR268W, strain sec22, hits give low values 0.0915 | S. cerevisiae deletion strains, locus YLR330W, strain CHS5, hits give low values 0.0559 | S. cerevisiae deletion strains, locus YLR342W, strain FKS1 (second series), hits give low values 0.0702 | S. cerevisiae deletion strains, locus YLR371W, strain rom2, hits give low values 0.0664 | S. cerevisiae deletion strains, locus YLR418C, strain cdc73, hits give low values 0.101 | S. cerevisiae deletion strains, locus YML016C, strain PPZ1, hits give low values 0.0511 | S. cerevisiae deletion strains, locus YML032C, strain rad52, hits give low values 0.0688 | S. cerevisiae deletion strains, locus YML124C, strain tub3, hits give low values 0.117 | S. cerevisiae deletion strains, locus YMR078C, strain ctf18, hits give low values 0.0734 | S. cerevisiae deletion strains, locus YMR223W, strain ubp8, hits give low values 0.0801 | [3] 0.114 | S. cerevisiae deletion strains, locus YNL067W, strain RPL9B, hits give low values 0.093 | [4] 0.0726 | [12] 0.0573 | S. cerevisiae deletion strains, locus YNL233W, strain BNI4, hits give low values 0.0603 | S. cerevisiae deletion strains, locus YNL250W, strain rad50, hits give low values 0.0963 | S. cerevisiae deletion strains, locus YNL271C, strain bni1, hits give low values 0.129 | S. cerevisiae deletion strains, locus YNL298W, strain CLA4, hits give low values 0.0669 | S. cerevisiae deletion strains, locus YNL307C, strain MCK1, hits give low values 0.0674 | S. cerevisiae deletion strains, locus YNR052C, strain pop2, hits give low values 0.0752 | S. cerevisiae deletion strains, locus YOL006C, strain TOP1, hits give low values 0.114 | S. cerevisiae deletion strains, locus YOL012C, strain htz1 0.149 | S. cerevisiae deletion strains, locus YOL147C, strain pex11, hits give low values 0.0612 | S. cerevisiae deletion strains, locus YOR061W, strain CKA2, hits give low values 0.0522 | S. cerevisiae deletion strains, locus YOR069W, strain VPS5, hits give low values 0.0556 | S. cerevisiae deletion strains, locus YOR136W, strain idh2, hits give low values 0.077 | S. cerevisiae deletion strains, locus YOR144C, strain elg1, hits give low values 0.0719 | S. cerevisiae deletion strains, locus YOR184W, strain ser1, hits give low values 0.0768 | S. cerevisiae deletion strains, locus YOR316C, strain cot1, hits give low values 0.0738 | [9] 0.0696 | [13] 0.0593 | S. cerevisiae deletion strains, locus YPR119W, strain clb2, hits give low values 0.0659 | S. cerevisiae deletion strains, locus YPR141C, strain kar3, hits give low values 0.106 | S. cerevisiae deletion strains, locus YPR163C, strain tif3, hits give low values 0.0746 | S. cerevisiae deletion strains, locus YPR167C, strain met16, hits give low values 0.0654 | S. cerevisiae deletion strains, strain wtn01, hits give low values 0.107 | S. cerevisiae strains, strain wild type, hits give low values 0.0526
